Most compounds without a hit are left out; they make up all but 3.4% or so of the library.
GPR151 activ: activators of human GPR151. PathHunter beta-arrestin GPR151 cells, luminescence. activation, % at 11.2 µM. 650,000 compounds, 1% hits. AID 1508602. Q8TDV0; in the data active = activation above about 4.9%
Target sequence (Q8TDV0 whole entry, looked up): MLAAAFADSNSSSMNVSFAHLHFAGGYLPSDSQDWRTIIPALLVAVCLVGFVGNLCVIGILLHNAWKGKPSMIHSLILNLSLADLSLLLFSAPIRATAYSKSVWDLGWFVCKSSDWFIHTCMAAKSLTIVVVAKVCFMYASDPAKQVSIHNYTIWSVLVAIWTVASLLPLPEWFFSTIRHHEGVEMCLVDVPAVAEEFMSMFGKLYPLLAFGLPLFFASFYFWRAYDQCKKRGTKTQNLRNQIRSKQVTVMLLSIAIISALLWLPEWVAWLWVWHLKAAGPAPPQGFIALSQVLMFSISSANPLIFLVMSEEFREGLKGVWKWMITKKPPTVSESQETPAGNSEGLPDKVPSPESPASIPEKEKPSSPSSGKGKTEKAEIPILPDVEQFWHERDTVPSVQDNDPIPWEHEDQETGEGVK
FBW7 activator: activators of human E3 ligase FBW7; normalized activity (activation), % at 26.1 µM; 650,000 compounds, 0.13% hits; AlphaScreen FBW7–phospho-cyclin E peptide binding, activator screen; Q969H0; AID 1259310; in the data active = normalized activity above about 1.9%;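 note: purified mutant Fbw7 with reduced substrate affinity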
TEAD-YAP inh: TEAD-YAP interaction inhibition; HEK-TIYL cells, TEAD-Gal4/YAP UAS-luciferase luminescence; inhibition, % at 9.12 µM; 640,000 compounds, 1.4% hits; AID 1259422; in the data active = inhibition above about 32%
MITF primary: human MITF inhibition, primary screen. AlphaScreen MITF homodimerization, bead proximity signal. inhibition, % at 2.6 µM. 650,000 compounds, 0.91% hits; in the data active = inhibition above about 50%
MITF confirm: human MITF inhibition, confirmation; shares compounds with MITF primary; AlphaScreen MITF homodimerization, biotin/His-MITF beads; inhibition, % at 2.6 µM; 4,700 compounds, 16% hits; AID 1259372;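 active = inhibition above a cutoff derived from the DMSO control wells, cut at about 28% in these data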;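 note: inhibitors lower the bead chemiluminescence by keeping MITF from dimerizing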
AlphaScreen DR: AlphaScreen optical interference, dose response counter-screen | shares compounds with MITF primary | AlphaScreen optical interference counterscreen, cell-free | IC50, µM | 480 compounds, 6% hits; call rule not given here
AlphaScreen intf2: optically interferes with AlphaScreen signal. shares compounds with MITF primary. LysRS AlphaScreen counterscreen, signal interference, triplicate. inhibition, % at 2.6 µM. 4,700 compounds, 7.6% hits. AID 1259376;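 active = inhibition above a cutoff derived from the DMSO control wells, cut at about 30% in these data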
Of the large screens only hits and unclear results are named; the others gave an inactive call (follow-up assays come after a bar, where shown).

O=C(c1cc2c(Cl)nc3ccccc3c2s1)N1CCOCC1	none
COc1ccccc1CN1CCN(C(=O)c2ccccc2)CC1	MITF primary 60 | MITF confirm inactive | AlphaScreen intf2 inactive
COc1ccc(Br)cc1CN1CCN(S(=O)(=O)c2ccc(F)cc2)CC1	MITF primary 59 | MITF confirm inactive | AlphaScreen intf2 inactive
CCN(CC(=O)Nc1cc(F)ccc1F)CC(=O)NC(C)C	MITF primary 63 | MITF confirm inactive | AlphaScreen intf2 inactive
CCOC(=O)c1cc(-c2ccc(I)cc2)nc2ccccc12	none
c1ccc(Oc2cccc(OCCN3CCNCC3)c2)cc1	MITF primary 70.8 | MITF confirm inactive | AlphaScreen intf2 inactive
Cc1cc(C(=O)O)ccc1-c1ccc(/C=C2/NC(=O)NC2=O)o1	MITF primary 66.8 | MITF confirm 67.6 | AlphaScreen DR inactive | AlphaScreen intf2 inactive
COc1ccc(OC)c(CN2CCN(C(=O)c3cccc4ccccc34)CC2)c1	none
CN1CCN(Cc2c3ccccc3cc3ccccc23)CC1	MITF primary 75.5 | MITF confirm inactive | AlphaScreen intf2 inactive
COc1cccc(C(=O)Nn2c(-c3ccc(Br)cc3)nc3ccccc3c2=O)c1	none
Cc1nc2ncnn2c(NCC2CCCCC2)c1C	none
CC(C)N(CCNc1ncnc2nc(Nc3ccccc3)[nH]c12)C(C)C	none
COc1ccccc1N1CCN(C(=O)CSc2nc3ccccc3c(=O)n2NC(=O)c2ccccc2)CC1	MITF primary 75.2 | MITF confirm inactive | AlphaScreen intf2 inactive
O=C(c1ccco1)N1CCN(Cc2ccc3c(c2)OCO3)CC1	MITF primary 62 | MITF confirm inactive | AlphaScreen intf2 inactive
COC(=O)Cc1cc(=O)n(-c2nc3ccccc3[nH]2)[nH]1	MITF primary 94.3 | MITF confirm 72.2 | AlphaScreen intf2 98.6
O=C(CN(c1ccc(Cl)c(C(F)(F)F)c1)S(=O)(=O)c1ccccc1)NCc1cccnc1	MITF primary 50.9 | MITF confirm inactive | AlphaScreen intf2 inactive
CCn1c(C)nc2cc(C(=O)NNC(=O)COc3cccc(Br)c3)ccc21	MITF primary 86 | MITF confirm inactive | AlphaScreen intf2 inactive
c1ccc(Oc2ccc(Nc3nc(N4CCc5ccccc5C4)nc4c3ncn4C3CCCCC3)cc2)cc1	none
CN1CCN(CC(=O)Nc2c3c(nc4ccccc24)N(C)CC3)CC1	MITF primary 78.7 | MITF confirm inactive | AlphaScreen intf2 inactive
CCC(C)NS(=O)(=O)c1ccc2c(c1)OCC(=O)N2 (stereo unspecified)	none
COCCn1c(-c2ccc(F)cc2)nc2c(c(=O)c3ccccc3n2C)c1=O	none
CC(C)CC(=O)Nc1ccc(I)cc1Cl	none
CCOc1ccc(C2C(C#N)=C(N)OC3=C2C(=O)CCC3)cc1 (stereo unspecified)	MITF primary 54.2 | MITF confirm inactive | AlphaScreen intf2 inactive
COc1ccc2c(C)cc(N3CCCN(C)CC3)nc2c1	MITF primary 62 | MITF confirm inactive | AlphaScreen intf2 inactive
Cc1ccc(-c2cnn3c(NCc4cccs4)ccnc23)cc1	none
O=C(CN1CCN(c2ccccc2)CC1)Nc1c2c(nc3c1CCC3)CCCC2	none
CCCn1c(SC(C(=O)NC(N)=O)C(C)C)nc2ccccc2c1=O (stereo unspecified)	MITF primary 55 | MITF confirm inactive | AlphaScreen intf2 inactive
CCn1cc2c(n1)-c1c(oc(C(=O)Nc3ccc(C(C)=O)cc3)c1C)CC2	none
COc1ccc(/C(N)=N/OC(=O)COc2ccc(Br)cc2C)cc1OC	none
Cc1ccc(C(=O)/C=C/c2ccc(Br)o2)o1	MITF primary 67 | MITF confirm inactive | AlphaScreen intf2 inactive
CCS(=O)(=O)N1CCN(C2CCCC2)CC1	none
O=C(CCCCCn1c(SCC(=O)OCc2ccccc2)nc2ccsc2c1=O)NCCc1ccccc1	none
COc1ccccc1CN1CCN(C(=O)c2ccncc2)CC1	MITF primary 65 | MITF confirm inactive | AlphaScreen intf2 inactive
Cc1c(CSc2ccc(Br)cc2)nc2ccccn12	none
Cc1ccn2cc(-c3ccc(S(=O)(=O)N(C)C)cc3)nc2c1	TEAD-YAP inh 48
CCCN1C(=O)/C(=C/c2ccc(OC)cc2)SC1=S	none
CCCC/C=N/NC(=O)c1ccc(Cl)cc1Cl	none
COc1cc(/C=c2\sc3nc(-c4ccccc4)nn3c2=O)ccc1OC(C)=O	none
CC1CCC2(CC1)NC(=O)N(/N=C/c1ccc(Sc3nccn3C)c([N+](=O)[O-])c1)C2=O (stereo unspecified)	none
CC(NCCN1CCOCC1)C(=O)Nc1ccccc1 (stereo unspecified)	MITF primary 97.9 | MITF confirm inactive | AlphaScreen intf2 inactive
Cc1cc(CSC(=N)N)c(O)c(C)n1	MITF primary 64.7 | MITF confirm 82.3 | AlphaScreen DR inactive | AlphaScreen intf2 inactive
Cc1ccc(NC(=O)CN(C)C2CCN(C)CC2)c(Cl)c1	MITF primary 66.7 | MITF confirm inactive | AlphaScreen intf2 inactive
O=C(CNCCN1CCOCC1)Nc1ccc2c(c1)OCO2	MITF primary 87.3 | MITF confirm inactive | AlphaScreen intf2 inactive
CCCCCn1c(=O)[nH]c2ccccc21	none
O=C(N/N=C\c1ccccc1O)c1n[nH]c([N+](=O)[O-])n1	none
CCCCNS(=O)(=O)c1ccc(S(=O)(=O)NC2CCC(C)CC2)cc1 (stereo unspecified)	none
CCC(=O)C1CCCN(C2CCCN(c3nc(C)c4ccc(C)cc4n3)CC2)C1 (stereo unspecified)	none
COc1ccccc1C(=O)Nn1c(-c2ccc(Br)cc2)nc2ccccc2c1=O	none
CSc1nc2ccc(NC(=O)CN3C(=O)c4ccccc4C3=O)cc2s1	none
CCOC(=O)C(=O)C(C#N)c1ccccc1 (stereo unspecified)	MITF primary 83 | MITF confirm inactive | AlphaScreen intf2 inactive
O=C(NCCCn1ccnc1)c1ccc(OC2CCN(CCc3ccccc3)CC2)cc1	MITF primary 68.5 | MITF confirm inactive | AlphaScreen intf2 inactive
COc1ccc(OC)c(NC(=O)CSc2ncnc3c2nnn3-c2ccc(F)cc2)c1	none
CCN1CCN(CCCCOc2ccc(C)cc2I)CC1	MITF primary 53.0 | MITF confirm inactive | AlphaScreen intf2 inactive
N/C(=N\N=C\c1ccc2c(c1)OCO2)SC1CC(=O)N(c2ccc(C(=O)O)cc2)C1=O (stereo unspecified)	none
O=C(c1ccncc1)N1CCN(Cc2ccccc2F)CC1	MITF primary 78 | MITF confirm inactive | AlphaScreen intf2 inactive
Cc1cc(C(=O)Nc2cc(C)nn2-c2ccccc2)on1	none
CCCCOC(=O)c1ccc(NC(=O)CN(C)C2CCN(C)CC2)cc1	MITF primary 57.7 | MITF confirm inactive | AlphaScreen intf2 inactive
O=C(CCCNC(=O)OCc1ccccc1)OCN1C(=O)c2ccccc2C1=O	none
CC(C)(C)n1ncc2c(=O)n(Cc3cccc(F)c3)cnc21	MITF primary 54 | MITF confirm inactive | AlphaScreen intf2 inactive

Assay outcomes from PubChem BioAssay.
